Data on 5 molecules can be found in PubChem BioAssay.

Assay [1] relates to Human papillomavirus type 1a protein E7 (residues 44-93). In words: HPV1a E7 fragment binders on microarrays, primary screen, biochemical, small-molecule microarray, residues 44-93, 635 nm fluorescence (AID 1108).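 Further: E7 fragment applied at 1 µg/mL in TBST for 1 h at 4 C; score combines spot fluorescence with its signal to noise ratio.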 As to conditions: small-molecule microarray binding, fluorescence 635 nm; higher = more signal.
Assay [2] can be described thus: modulators of HCV replicon luciferase signal, primary screen, HCV replication inhibitor project, Huh7 cells, luciferase reporter (AID 1109).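 Further: huh7 hepatoma cells harbouring a luciferase neomycin HCV replicon reporter; luciferase luminescence as measure of HCV replicon replication; test concentration not given here.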 As to conditions: 48 h, higher = more signal.
Assay [3] has as its target Left-right determination factor 2 (Homo sapiens) (UniProt O00292). The assay is described as follows: LEFTY2 binders on small-molecule microarrays, primary screen, biochemical, small-molecule microarray, 635 nm fluorescence scan (AID 1110). As to conditions: LEFTY2 binding, higher = more signal.
For assay [4], the target named is Calmodulin-1 (Homo sapiens) (UniProt P0DP23). In words: CALM1 binders on microarrays, EGTA buffer, profiling panel, biochemical, small-molecule microarray, Cy5-labelled CALM1 (AID 1111).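 Further: labelled calmodulin applied in Tris saline Tween buffer holding calcium plus EGTA and DTT.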 As to conditions: Cy5-CALM1 binding fluorescence, higher = more signal.
The target is the same in assay [5]. In words: calcium-bound CALM1 binders on microarrays, profiling panel, artefact control for SMM control-protein annotation, biochemical, small-molecule microarray, Cy5-labelled CALM1, plus calcium (AID 1112).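 Further: score merges spot fluorescence with signal to noise from triplicate slides.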 As to conditions: Cy5-CALM1 binding fluorescence, higher = more signal.
Assay [6] in a line: small-molecule microarray binders of probe aWnt5a, primary screen, biochemical, biotinylated probe, 635/667 nm fluorescence (AID 1113).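 Further: score merges 667 nm fluorescence intensity with signal-to-noise per printed feature.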 As to conditions: higher = more signal.
The nature of assay [7]: small-molecule microarray binders of probe aShh, primary screen, biochemical, biotinylated probe, 635/667 nm fluorescence (AID 1114).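 Further: probe is biotin-labelled aShh protein from a stem cell growth factor screen; measures binding of labelled protein to compounds printed on the slide; score merges feature fluorescence at 667 nm with signal-to-noise.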 As to conditions: higher = more signal.
Assay [8] is described as follows: small-molecule microarray binders of probe aNog, primary screen, biochemical, biotinylated probe, 635/667 nm fluorescence (AID 1115).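 Further: probe is biotinylated aNog protein used at 0.15 µg/mL for 1 h at 4 C; z-score combines 667 nm fluorescence of each spot with its signal to noise.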 As to conditions: higher = more signal.
Assay [9] addresses Torsin-1A-interacting protein 1 (Homo sapiens) (UniProt Q5JTV8). In words: LAP1 binders from COS7 cell lysate, primary screen, small-molecule microarray, 635/667 nm fluorescence (AID 1116). As to conditions: COS7-hLAP1 lysate binding, 635 nm fluorescence, higher = more signal.
The target in assay [10] is Alpha-bungarotoxin (Bungarus multicinctus) (UniProt P60615). In words: alpha-bungarotoxin binders on microarray, profiling panel, artefact control for SMM control protein annotation, biochemical, small-molecule microarray, Alexa647 label, 635/667 nm fluorescence (AID 1117). As to conditions: alpha-BTX-A647 binding fluorescence, higher = more signal.
The next assay addresses Albumin (Bos taurus) (UniProt P02769). The assay is described as follows: bovine serum albumin binders on microarray, profiling panel, artefact control for SMM control protein annotation, biochemical, small-molecule microarray, Alexa647 label, 635/667 nm fluorescence (AID 1118).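 Further: score merges 667 nm emission intensity and signal-to-noise per printed compound spot.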 As to conditions: BSA-A647 binding, fluorescence 635 nm, higher = more signal.
A short description of assay [11]: small-molecule microarray binders of probe aXIP, primary screen, biochemical, NeuroSMM set, 635/667 nm fluorescence (AID 1119).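 Further: probe is the protein aXip251-270 applied at 1 µg/mL to compound-printed slides; binding of probe to printed compounds measured as 667 nm fluorescence plus signal to noise.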 As to conditions: higher = more signal, called active from +8 up or from −8 down.
The nature of assay [12]: small-molecule binders of probe aNOTCH3, primary screen, biochemical, small-molecule microarray, 635/667 nm fluorescence (AID 1120).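 Further: probe is a biotin-tagged antibody raised against NOTCH3 rather than NOTCH3 protein; score merges spot fluorescence near 667 nm with spot signal to noise.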 As to conditions: higher = more signal.
Assay [13] is described as follows: small-molecule binders of probe aNOTCH2, primary screen, biochemical, small-molecule microarray, 635/667 nm fluorescence (AID 1121).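 Further: score merges feature fluorescence read at 667 nm with its signal to noise.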 As to conditions: higher = more signal.
The target of assay [14] is Carbonic anhydrase 2 (Homo sapiens) (UniProt P00918). The assay is described as follows: CAII small-molecule binders, profiling panel, biochemical, small-molecule microarray, Alexa647-labelled CAII (AID 1122). As to conditions: CAII-A647 binding fluorescence, higher = more signal.
The nature of assay [15]: COS7 lysate on small-molecule microarray, probe aHis, 635 nm (AID 1123).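 Further: z-score combines 667nm fluorescence intensity with signal-to-noise per printed compound spot.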 As to conditions: COS7 cell lysate, fluorescence, higher = more signal.
Assay [16] can be described thus: compound binding in COS7 lysate, probe aLAP1, primary screen, cell lysate, small-molecule microarray (AID 1124).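 Further: lysate comes from COS7 cells expressing LAP1 and is applied at 0.3 µg/mL; score merges spot fluorescence near 667 nm with signal-to-noise over triplicate slides.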 As to conditions: probe aLAP1, fluorescence, higher = more signal.
The subject of a further assay is Sam68 (KHDRBS1). The assay is described as follows: Sam68 small-molecule binders, primary screen, biochemical, small-molecule microarray, 635 nm fluorescence (AID 1125).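 Further: score merges 667 nm channel intensity with signal to noise over triplicate slides.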 As to conditions: small-molecule microarray binding, higher = more signal.
The subject of assay [17] is Chordin-like protein 2 (CHRDL2). In words: CHRDL2 small-molecule binders, primary screen, biochemical, small-molecule microarray, 635 nm fluorescence (AID 1126).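 Further: printed compound slides probed with Chrdl2 protein at 4 µg/mL for 1 h at 4 C; score merges 667 nm emission intensity with signal to noise over three replicate slides.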 As to conditions: small-molecule microarray binding, fluorescence 635 nm; higher = more signal.
The target in assay [18] is Concanavalin-A (Canavalia ensiformis) (UniProt P02866). In words: ConA small-molecule binders, primary screen, artefact control for SMM control protein annotation, biochemical, small-molecule microarray, Alexa647 label, 635 nm (AID 1127).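 Further: z combines 667 nm emission intensity with signal-to-noise across three replicate slides.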 As to conditions: ConA-A647 binding fluorescence, higher = more signal.

Activity calls are given as the source filed them.

Chain of Albumin (Bos taurus) (P02769 whole entry, looked up): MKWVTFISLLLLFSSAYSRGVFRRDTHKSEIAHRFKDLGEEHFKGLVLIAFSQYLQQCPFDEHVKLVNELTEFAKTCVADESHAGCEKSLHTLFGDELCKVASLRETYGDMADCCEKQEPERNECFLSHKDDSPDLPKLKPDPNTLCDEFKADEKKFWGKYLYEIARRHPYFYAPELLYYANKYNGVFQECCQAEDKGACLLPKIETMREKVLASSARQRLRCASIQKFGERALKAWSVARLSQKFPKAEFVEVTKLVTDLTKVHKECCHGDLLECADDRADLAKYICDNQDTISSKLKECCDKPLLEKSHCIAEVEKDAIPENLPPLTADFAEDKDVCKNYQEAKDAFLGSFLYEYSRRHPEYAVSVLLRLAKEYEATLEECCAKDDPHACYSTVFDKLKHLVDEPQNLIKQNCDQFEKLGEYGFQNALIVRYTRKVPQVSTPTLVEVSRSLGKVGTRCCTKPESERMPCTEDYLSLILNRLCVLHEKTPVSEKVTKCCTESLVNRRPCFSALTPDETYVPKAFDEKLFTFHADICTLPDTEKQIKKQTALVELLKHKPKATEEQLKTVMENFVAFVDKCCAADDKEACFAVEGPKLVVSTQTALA
Chain of Concanavalin-A (Canavalia ensiformis) (P02866 whole entry, looked up): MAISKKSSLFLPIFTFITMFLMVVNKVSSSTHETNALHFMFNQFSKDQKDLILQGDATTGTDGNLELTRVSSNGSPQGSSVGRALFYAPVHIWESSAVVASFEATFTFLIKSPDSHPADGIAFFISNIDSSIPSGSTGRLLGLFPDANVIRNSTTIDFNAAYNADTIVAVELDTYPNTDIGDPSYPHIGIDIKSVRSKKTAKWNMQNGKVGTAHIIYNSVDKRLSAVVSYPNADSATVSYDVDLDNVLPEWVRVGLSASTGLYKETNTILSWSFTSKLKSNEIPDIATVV
Chain of Alpha-bungarotoxin (Bungarus multicinctus) (P60615 whole entry, looked up): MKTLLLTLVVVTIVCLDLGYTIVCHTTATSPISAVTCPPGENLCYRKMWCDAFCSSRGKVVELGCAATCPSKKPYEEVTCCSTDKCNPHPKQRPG
Chain of Left-right determination factor 2 (Homo sapiens) (O00292 whole entry, looked up): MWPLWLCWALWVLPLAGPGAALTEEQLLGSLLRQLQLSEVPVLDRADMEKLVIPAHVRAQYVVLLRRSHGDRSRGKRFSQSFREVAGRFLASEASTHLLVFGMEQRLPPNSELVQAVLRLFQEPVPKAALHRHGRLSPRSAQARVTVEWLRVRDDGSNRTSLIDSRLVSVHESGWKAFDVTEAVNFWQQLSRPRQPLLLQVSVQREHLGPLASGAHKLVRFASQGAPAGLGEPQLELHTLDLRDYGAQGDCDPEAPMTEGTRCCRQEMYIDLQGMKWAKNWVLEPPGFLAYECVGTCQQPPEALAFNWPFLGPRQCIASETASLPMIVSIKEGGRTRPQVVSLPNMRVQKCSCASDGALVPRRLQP
Chain of Torsin-1A-interacting protein 1 (Homo sapiens) (Q5JTV8 whole entry, looked up): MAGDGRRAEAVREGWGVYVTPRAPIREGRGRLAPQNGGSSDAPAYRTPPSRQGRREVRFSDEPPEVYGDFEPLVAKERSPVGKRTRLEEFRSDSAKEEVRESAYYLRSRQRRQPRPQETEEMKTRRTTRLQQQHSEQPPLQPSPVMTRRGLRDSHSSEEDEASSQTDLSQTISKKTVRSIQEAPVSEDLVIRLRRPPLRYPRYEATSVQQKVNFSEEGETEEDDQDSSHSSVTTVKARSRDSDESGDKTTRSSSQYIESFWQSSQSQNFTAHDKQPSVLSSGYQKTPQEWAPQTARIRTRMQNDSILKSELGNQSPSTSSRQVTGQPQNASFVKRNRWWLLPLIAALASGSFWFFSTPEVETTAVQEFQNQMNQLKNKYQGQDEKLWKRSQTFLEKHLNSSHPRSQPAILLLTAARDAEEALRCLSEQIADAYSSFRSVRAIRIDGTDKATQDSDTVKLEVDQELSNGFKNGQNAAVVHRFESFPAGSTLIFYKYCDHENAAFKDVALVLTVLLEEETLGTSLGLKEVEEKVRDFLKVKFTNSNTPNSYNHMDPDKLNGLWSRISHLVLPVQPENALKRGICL

With `COc1ccc([Si](C)(C)[C@@H]2[C@@H](CCO)O[C@]3(C(=O)N(Cc4ccc(N5C(=O)c6ccccc6Oc6ccccc65)cc4)c4ccccc43)[C@H]2C)cc1`, the composite z-score in assay [1] is -0.0261; in assay [3] it was -1.16; in [4], 0.322; in [5], 0.751; in [6], -0.0643; in assay [7] it was -0.138. The composite z-score is -0.358 in assay [8]; -1.06 in assay [9]; 0.0794 in assay [10]; 0.0104 in the assay with Albumin (Bos taurus); -0.0984 in assay [12]; -0.106 in assay [13]. In addition, the composite z-score was -0.104 in assay [14]; 0.232 in assay [15]; -0.398 in assay [16]; -0.345 in the assay with Sam68 (KHDRBS1); -0.968 in assay [17]; 0.187 in assay [18]. For the same molecule, the z-score in assay [2] was -4.95. The composite Z-score in assay [11] was 0.441 (inactive).
For `CC(C)(C)OC(=O)CC[C@@]1(C(=O)N2CCCCC2)N=C(c2ccc(OCCCO)cc2)O[C@@H]1c1ccccc1N=[N+]=[N-]`, the composite z-score turned out to be 1.03 in assay [1]; 0.503 in assay [3]; 1.07 in [4]; 0.398 in assay [5]; 0.0434 in [6]; 0.0638 in [7]. The composite z-score came out at 1.92 in assay [8]; 1.27 in assay [9]; 0.451 in assay [10]; 0.943 with Albumin (Bos taurus); 0.4 in assay [12]; 0.127 in assay [13]. The composite z-score in assay [14] amounted to 0.775; in [15], 2.94; in assay [16], 1.58; with Sam68 (KHDRBS1) it was 1.29; in assay [17] it was 0.142; in assay [18], 1.17. This molecule also came in with a z-score in assay [2] of 0.0393. For the same molecule, in [11], the composite Z-score is -0.15 (inactive).
Turning to `COC(=O)c1ccc(OC)c(/C=C\CC(CCc2ccccc2)OC(=O)c2ccncc2)c1` (stereo not given), the composite z-score in assay [1] was -0.0796; in [3] it was 1.45; in assay [4] it was -1.61; in assay [5] it was -1.72; in assay [6] it was -0.25; in [7], -0.117. Besides, the composite z-score in [8] is -0.385; in assay [9] it was 0.489; in [10], 1.65; in the assay with Albumin (Bos taurus), -0.805; in assay [12], -0.26; in assay [13] it was -0.225. The composite z-score in [14] was 0.388; in [15] it was 0.721; in assay [16], 0.863; with Sam68 (KHDRBS1) it was 0.0029; in assay [17], 1.52; in assay [18] it was -0.363. In [2], this molecule showed a z-score of -0.578. The composite Z-score in [11] is 0.302 (inactive).
Turning to `CC(C)(C)OC(=O)CC[C@@]1(C(=O)N2CCCCC2)N=C(c2ccc(OCCCO)cc2)O[C@@H]1c1ccccc1CN=[N+]=[N-]`, the composite z-score was found to be 1.46 in assay [1]; 0.0083 in assay [3]; 1.88 in assay [4]; 0.709 in assay [5]; 0.0629 in [6]; 0.199 in assay [7]. Besides, the composite z-score is -0.685 in [8]; 2.04 in [9]; 2.27 in assay [10]; 1.03 in the assay with Albumin (Bos taurus); 0.359 in assay [12]; 0.13 in [13]. In addition, the composite z-score in assay [14] is 0.597; in assay [15], 2.99; in assay [16], 0.639; in the assay on Sam68 (KHDRBS1), 1.29; in [17] it was -0.813; in [18], 1.18. In assay [2], this molecule showed a z-score of -2.36. Further, in [11], the composite Z-score was 0.18 (inactive).
Consider `C=C[C@H](C)[C@H](OC(=O)Nc1ccc(SC)cc1)c1ccc(O)c2ccccc12`, for which the composite z-score was -1.97 in assay [1]; -0.256 in assay [3]; -0.413 in [4]; 0.273 in assay [5]; -0.325 in assay [6]; 0.0952 in assay [7]. Also, the composite z-score in assay [8] is -0.383; in assay [9], -0.0193; in assay [10] it was -0.385; with Albumin (Bos taurus) it was 0.801; in [12], -0.311; in assay [13], -0.192. The composite z-score in assay [14] is 0.736; in [15] it was 0.518; in assay [16], -0.0167; in the assay on Sam68 (KHDRBS1), -0.581; in assay [17], -0.0707; in assay [18], -0.252. Besides, the z-score in [2] was -0.766. For the same molecule, the composite Z-score in assay [11] was -0.53 (inactive).
